This passage reports inhibition results from PubChem BioAssay AID652197 (Broad Institute, 2013).

The structures appear in SMILES notation. In all, about 340,000 compounds went through this assay and about 500 (0.15%) were called active. The sample holds actives, similar compounds and a random draw of the others, so the mix is not that of the screen.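 The calls were made as follows: active = mean replicate inhibition of at least 30%, or all replicates individually reaching that 30% level; inactive = mean below 30% and not every replicate reaching it.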

The target of the assay is Endoplasmic reticulum aminopeptidase 1 (Homo sapiens) (UniProt Q9NZ08). In words: human ERAP1 aminopeptidase inhibitors, primary screen, biochemical, single point, plate reader (AID 652197).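 Also: 0% = neutral control wells and 100% = L-leucinethiol positive control wells.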 To be noted: recombinant ERAP1, Leu-AMC fluorescence, 60 min; at 10.7 µM; active compounds read high.
Endoplasmic reticulum aminopeptidase 1 (Homo sapiens), sequence (Q9NZ08 whole entry, looked up): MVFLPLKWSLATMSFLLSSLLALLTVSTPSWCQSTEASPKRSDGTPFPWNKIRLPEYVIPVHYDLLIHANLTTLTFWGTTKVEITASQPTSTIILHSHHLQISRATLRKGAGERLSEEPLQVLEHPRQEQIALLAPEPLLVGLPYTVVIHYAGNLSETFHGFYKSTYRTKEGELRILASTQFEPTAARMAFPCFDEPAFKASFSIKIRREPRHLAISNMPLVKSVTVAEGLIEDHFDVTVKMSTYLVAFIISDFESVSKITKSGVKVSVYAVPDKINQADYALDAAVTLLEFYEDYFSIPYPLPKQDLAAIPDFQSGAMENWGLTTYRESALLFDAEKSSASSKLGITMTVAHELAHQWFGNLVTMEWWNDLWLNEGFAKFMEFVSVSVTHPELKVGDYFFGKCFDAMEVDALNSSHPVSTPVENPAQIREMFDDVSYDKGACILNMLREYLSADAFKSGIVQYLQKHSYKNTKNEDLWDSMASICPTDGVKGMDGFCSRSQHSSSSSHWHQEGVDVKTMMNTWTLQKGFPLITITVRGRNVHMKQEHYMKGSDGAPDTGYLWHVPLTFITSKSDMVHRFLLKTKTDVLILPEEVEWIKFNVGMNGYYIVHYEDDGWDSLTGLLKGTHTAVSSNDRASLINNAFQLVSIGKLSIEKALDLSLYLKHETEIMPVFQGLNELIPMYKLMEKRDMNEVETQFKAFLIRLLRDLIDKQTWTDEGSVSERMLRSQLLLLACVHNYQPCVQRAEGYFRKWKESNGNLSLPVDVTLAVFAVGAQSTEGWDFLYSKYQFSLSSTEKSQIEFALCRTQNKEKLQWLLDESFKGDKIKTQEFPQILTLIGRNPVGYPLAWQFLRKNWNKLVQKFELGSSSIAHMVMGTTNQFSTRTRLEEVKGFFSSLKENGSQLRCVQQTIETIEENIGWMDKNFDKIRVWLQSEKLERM
`CC(C)NC(=O)N1CCCCN2[C@@H](CO)[C@@H](c3ccc(C#Cc4ccccc4)cc3)[C@@H]2C1`: the inhibition is 0.974% (inactive). Take `COc1ccc(CCn2c(=N)c(C(=O)NCC3CCCO3)cc3c(=O)n4cccc(C)c4nc32)cc1OC` (centres undefined): the inhibition was 1.75% (inactive).

For the compound `COc1ccccc1S(=O)(=O)N[C@@H]1CC[C@H](CC(=O)N2CCOCC2)O[C@@H]1CO`, the inhibition is -0.783% (inactive). For `COc1ccc2c3c(n(C)c2c1)[C@@H](CO)N(C(=O)CN1CCOCC1)CC31CCN(C(=O)C2CC2)CC1`, the inhibition was -0.976% (inactive). With `C[C@@H]1CCCCO[C@H](CN(C)Cc2ccc(C(F)(F)F)cc2)[C@@H](C)CN([C@@H](C)CO)C(=O)c2cc(NC(=O)c3ccncc3)ccc2O1`, the inhibition was -3.82% (inactive). The same measure for `C[C@@H]1CCCCO[C@@H](CN(C)Cc2ccc3c(c2)OCO3)[C@@H](C)CN([C@@H](C)CO)C(=O)c2cc(NC(=O)C3CCCCC3)ccc2O1`: -1.88% (inactive); for `COc1ccc(CCOC(=O)CNC(=O)c2ccc(Cl)cc2Cl)cc1`: 37.4% (active).

As for `COc1ccc2c(c1)c(=Cc1ccc(N(C)C)cc1)c1cc(-c3ccccc3)[n+](C)n12`, the inhibition is 48.3% (active).

With `CO[C@@H]1CN(C)C(=O)c2cc(NC(=O)C3CCOCC3)ccc2OC[C@@H](C)NC[C@@H]1C`, the inhibition is 1.93% (inactive). In the case of `O=C1C(Cl)=C(Oc2ccccc2)C(=O)c2ccccc21` it was 4.33% (inactive); in that of `COc1cccc(-c2ccc([C@@H]3[C@@H](CO)N4C(=O)CN(C(=O)C5CCCCC5)C[C@H]34)cc2)c1`, -0.992% (inactive); in that of `COC(=O)C[C@H]1C[C@H]2c3cc(NC(=O)Nc4ccccc4F)ccc3O[C@H]2[C@H](CO)O1`, -1.68% (inactive). In the case of `CCCNC(=O)Nc1ccc2c(c1)C(=O)N(C)C[C@H](OC)[C@H](C)CN[C@@H](C)CO2` it was -2.85% (inactive); in that of `O=C(Nc1ccccc1F)N1CC(=O)N2[C@H](CO)[C@H](c3ccc(C#CC4CC4)cc3)[C@@H]2C1`, -1.09% (inactive). In the case of `COC(=O)/C=C\C(=O)Nc1cccc([N+](=O)[O-])c1` it was 33.8% (active). Consider `C[C@H](CO)N1C[C@H](C)[C@H](CN(C)C(=O)Nc2ccc(C(F)(F)F)cc2)Oc2ccc(NS(=O)(=O)c3cn(C)cn3)cc2CC1=O`, for which the inhibition is 2.19% (inactive).

Consider `Cc1noc(C)c1S(=O)(=O)Nc1ccc2c(c1)C(=O)N([C@H](C)CO)C[C@H](C)[C@H](CN(C)C(=O)CCC(F)(F)F)OCCCC[C@H](C)O2`, for which the inhibition was 0.261% (inactive).

For `O=S(=O)(c1ccc(F)cc1)N1CC[C@@H]2[C@@H](CO)Nc3ccc(-c4ccccc4F)cc3[C@@H]21`, the inhibition was 1% (inactive). Consider `O=C(CCN1CCCCC1)NCC[C@@H]1CC[C@H](NS(=O)(=O)c2cccc(Cl)c2)[C@H](CO)O1`, for which the inhibition was -1.39% (inactive). In the case of `C[C@@H]1CN([C@H](C)CO)C(=O)c2cc(NS(=O)(=O)c3cn(C)cn3)ccc2O[C@@H](C)CCCCO[C@H]1CN(C)C`, the inhibition is 11.1% (inactive). With `CN(C)C(=O)C[C@H]1C[C@H]2c3cc(NC(=O)Nc4ccc(C(F)(F)F)cc4)ccc3O[C@H]2[C@@H](CO)O1`, the inhibition was -0.814% (inactive). As to `O=C(C[C@@H]1CC[C@@H]2[C@H](COC[C@H](O)CN2C(=O)c2ccncc2)O1)NCc1cc(F)cc(F)c1`, the inhibition is -4.11% (inactive). The same measure for `COc1ccc(-c2ccc([C@@H]3[C@H](CN(C)S(C)(=O)=O)N[C@@H]3CO)cc2)cc1`: -0.559% (inactive). The same measure for `Cc1ccc(CNC(=O)COC(=O)C2CCC2)cc1`: 1.31% (inactive). As for `CCC(=O)N1CC2(C1)[C@@H](c1ccc(C3=CCCC3)cc1)[C@@H](CO)N2C(=O)COC`, the inhibition was -3.58% (inactive). In the case of `Cc1c(C)c2c(OCC(=O)NCCCO)cc3c(c2oc1=O)CCC(C)(C)O3` it was 1.62% (inactive); in that of `O=C(CN1C(=O)NC2(CCCCC2)C1=O)N1CCN(C(=O)c2cccs2)CC1`, 37.4% (active).

As to `CC(C)NC(=O)N1[C@H](C(=O)N2CCc3ccccc3C2)[C@@H](CO)[C@@H]2Cn3c(cccc3=O)[C@@H]21`, the inhibition was 0.844% (inactive).

As for `C[C@@H]1CN([C@@H](C)CO)C(=O)c2c(c3ccccc3n2C)-c2ccccc2CO[C@@H]1CN(C)Cc1ccc2c(c1)OCCN2C`, the inhibition was 2.84% (inactive). The same measure for `COc1ccc2c3c([nH]c2c1)[C@H](CO)N(C(=O)C1CCC1)CC31CCN(Cc2cccc(F)c2)CC1`: 0.436% (inactive); for `O=C(C[C@@H]1C=C[C@H](NC(=O)Nc2ccccc2F)[C@H](CO)O1)NCc1ccc(F)cc1`: -4.09% (inactive). In the case of `O=C(C[C@H]1CC[C@H]2NC[C@@H](O)COC[C@@H]2O1)NCCN1CCCC1` it was 1.06% (inactive). In the case of `O=C(Cc1ccccn1)N[C@H]1CC[C@H](CCn2cc(-c3ccc(F)cc3)nn2)O[C@H]1CO` it was -3.36% (inactive); in that of `O=C(Nc1cccc(Cl)c1)N[C@@H]1CC[C@@H](CCNC(=O)C2CCOCC2)O[C@@H]1CO`, -1.57% (inactive); in that of `O=C(N[C@H]1CC[C@@H](CCNS(=O)(=O)c2ccccc2)O[C@H]1CO)c1cccnc1`, -2.04% (inactive).

As for `CC(C)NC(=O)N(C)C[C@@H]1Oc2ccc(N(C)C)cc2CC(=O)N([C@H](C)CO)C[C@@H]1C`, the inhibition was 2.87% (inactive). In the case of `CN(C)C(=O)c1cccc(-c2ccc([C@H]3[C@@H](CO)N4C(=O)CN(C(=O)C5CC5)C[C@@H]34)cc2)c1` it was 0.435% (inactive); in that of `CC(=O)N(C)C[C@H]1[C@H](c2ccc(C3=CCCCC3)cc2)[C@H](CO)N1CC1CC1`, 2.34% (inactive); in that of `O=C(NC1=CC(=O)c2ccccc2C1=O)c1ccccc1`, 2.97% (inactive). The same measure for `Cc1cc(=O)oc2c3c(cc(OCC(=O)N[C@H](C(=O)O)c4ccccc4)c12)OC(C)(C)CC3`: 15.5% (inactive). In the case of `CC(=O)N(C1=C(Cl)C(=O)c2ccccc2C1=O)c1ccc(C(=O)O)cc1` it was 84.4% (active); in that of `Cc1ccc(S(=O)(=O)Nc2ccc3c(c2)C(=O)N([C@@H](C)CO)C[C@@H](C)[C@H](CN(C)C(=O)NC(C)C)OCCCC[C@H](C)O3)cc1`, -4.09% (inactive); in that of `COc1ccccc1S(=O)(=O)N[C@@H]1C=C[C@H](CC(=O)NCc2cccc(F)c2)O[C@H]1CO`, 0.371% (inactive). As for `O=C(OCC(=O)N1CCN(C(=O)c2ccco2)CC1)c1cccc(O)c1`, the inhibition was -0.23% (inactive).

The inhibition is the drop in the measured response relative to a control, in per cent.
